Common to all, as to experiment: PBM; 200 nM protein, PBS
Common to all, as to conditions: dsDNA, one strand shown

For test [1], the target named is T1, VENTX (Homo sapiens, UniProt O95231 78-163, R121Q).
T1 sequence: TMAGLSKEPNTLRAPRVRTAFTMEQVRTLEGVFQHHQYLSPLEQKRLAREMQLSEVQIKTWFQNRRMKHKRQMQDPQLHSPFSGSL

Test [2] addresses T2, VENTX (Homo sapiens, UniProt O95231 78-163).
T2 sequence: T1 sequence with Q44R

Test [3] addresses T3, VENTX (Homo sapiens, UniProt O95231 78-163, Y115F).
T3 sequence: T1 sequence with Y38F, Q44R

For test [4], the target named is ALX3 (Homo sapiens, UniProt O95076 139-225, N203Q).
Test [5] deals with ALX3 (Homo sapiens, UniProt O95076 139-225).
The target in test [6] is ALX3 (Homo sapiens, UniProt O95076 139-225, L168Q).
Test [7] addresses ALX3 (Homo sapiens, UniProt O95076 139-225, L168V).
The target of test [8] is ALX3 (Homo sapiens, UniProt O95076 139-225, N203S).
Test [9] deals with T4, NKX2-6 (Homo sapiens, UniProt A6NCS4 118-204).
T4 sequence: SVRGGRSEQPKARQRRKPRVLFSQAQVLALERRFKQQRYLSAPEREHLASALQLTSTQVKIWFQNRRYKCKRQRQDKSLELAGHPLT

Test [10] deals with T5, NKX2-6 (Homo sapiens, UniProt A6NCS4 118-204, F151L).
T5 sequence: T4 sequence with F34L

Test [11] addresses ALX1 (Homo sapiens, UniProt Q15699 118-204, L144V).
The target in test [12] is ALX1 (Homo sapiens, UniProt Q15699 118-204, L144R).
Test [13] concerns the target ALX1 (Homo sapiens, UniProt Q15699 118-204).
Test [14] concerns the target HOXD13 (Homo sapiens, UniProt P35453 263-343, T313R).
The target in test [15] is HOXD13 (Homo sapiens, UniProt P35453 263-343).
The target of test [16] is HOXD13 (Homo sapiens, UniProt P35453 263-343, T313A).
Test [17] has as its target HOXB6 (Homo sapiens, UniProt P17509 132-218, K202E).
The target of test [18] is HOXB6 (Homo sapiens, UniProt P17509 132-218).
Test [19] addresses VAX1 (Homo sapiens, UniProt Q5SQQ9 86-172).
In test [20] the target is VAX1 (Homo sapiens, UniProt Q5SQQ9 86-172, T142I).
The target of test [21] is VAX1 (Homo sapiens, UniProt Q5SQQ9 86-172, K157R).
The target in test [22] is HOXA2 (Homo sapiens, UniProt O43364 129-215, R185T).
The target of test [23] is HOXA2 (Homo sapiens, UniProt O43364 129-215, R185K).
The target of test [24] is HOXA2 (Homo sapiens, UniProt O43364 129-215, Y150S).
The target of test [25] is HOXA2 (Homo sapiens, UniProt O43364 129-215).
Test [26] deals with T6, PAX4 (Homo sapiens, UniProt O43316 9-242, F177V).
T6 sequence: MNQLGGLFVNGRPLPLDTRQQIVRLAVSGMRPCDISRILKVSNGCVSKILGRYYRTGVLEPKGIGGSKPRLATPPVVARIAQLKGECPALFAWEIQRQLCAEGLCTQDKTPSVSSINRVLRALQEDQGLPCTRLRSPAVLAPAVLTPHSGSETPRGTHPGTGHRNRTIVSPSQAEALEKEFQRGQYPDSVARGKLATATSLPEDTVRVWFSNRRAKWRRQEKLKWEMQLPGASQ

Test [27] deals with T7, PAX4 (Homo sapiens, UniProt O43316 9-242, R227W).
T7 sequence: T6 sequence with V169F, R219W

The target of test [28] is HOXA4 (Homo sapiens, UniProt Q00056 201-287, R217L).

Substitutions are numbered along the chain they refer to.

Sequence of ALX3 (Homo sapiens, UniProt O95076 139-225, N203S) (O95076 139-225 N203S): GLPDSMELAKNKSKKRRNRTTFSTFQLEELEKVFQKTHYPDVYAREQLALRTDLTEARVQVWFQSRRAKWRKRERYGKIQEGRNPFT
Sequence of HOXA2 (Homo sapiens, UniProt O43364 129-215, Y150S) (O43364 129-215 Y150S): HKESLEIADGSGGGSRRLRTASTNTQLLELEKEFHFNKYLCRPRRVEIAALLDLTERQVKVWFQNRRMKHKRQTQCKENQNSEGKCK
Sequence of HOXA2 (Homo sapiens, UniProt O43364 129-215, R185K) (O43364 129-215 R185K): as the sequence (O43364 129-215 Y150S) above, with S22Y, R57K counted along it
Sequence of ALX3 (Homo sapiens, UniProt O95076 139-225, L168V) (O95076 139-225 L168V): as the sequence (O95076 139-225 N203S) above, with L30V, S65N counted along it
Sequence of ALX3 (Homo sapiens, UniProt O95076 139-225, N203Q) (O95076 139-225 N203Q): as the sequence (O95076 139-225 N203S) above, with S65Q counted along it
Sequence of ALX3 (Homo sapiens, UniProt O95076 139-225, L168Q) (O95076 139-225 L168Q): as the sequence (O95076 139-225 N203S) above, with L30Q, S65N counted along it
Sequence of HOXA2 (Homo sapiens, UniProt O43364 129-215) (O43364 129-215): as the sequence (O43364 129-215 Y150S) above, with S22Y counted along it
Sequence of ALX3 (Homo sapiens, UniProt O95076 139-225) (O95076 139-225): as the sequence (O95076 139-225 N203S) above, with S65N counted along it
Sequence of HOXA2 (Homo sapiens, UniProt O43364 129-215, R185T) (O43364 129-215 R185T): as the sequence (O43364 129-215 Y150S) above, with S22Y, R57T counted along it
Sequence of HOXB6 (Homo sapiens, UniProt P17509 132-218, K202E) (P17509 132-218 K202E): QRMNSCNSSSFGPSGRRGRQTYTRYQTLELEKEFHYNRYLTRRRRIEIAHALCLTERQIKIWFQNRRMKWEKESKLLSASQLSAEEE
Sequence of HOXB6 (Homo sapiens, UniProt P17509 132-218) (P17509 132-218): as the sequence (P17509 132-218 K202E) above, with E71K counted along it
Sequence of VAX1 (Homo sapiens, UniProt Q5SQQ9 86-172, K157R) (Q5SQQ9 86-172 K157R): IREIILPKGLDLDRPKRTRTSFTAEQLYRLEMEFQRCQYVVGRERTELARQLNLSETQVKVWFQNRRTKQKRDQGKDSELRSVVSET
Sequence of VAX1 (Homo sapiens, UniProt Q5SQQ9 86-172) (Q5SQQ9 86-172): as the sequence (Q5SQQ9 86-172 K157R) above, with R72K counted along it
Sequence of HOXD13 (Homo sapiens, UniProt P35453 263-343, T313R) (P35453 263-343 T313R): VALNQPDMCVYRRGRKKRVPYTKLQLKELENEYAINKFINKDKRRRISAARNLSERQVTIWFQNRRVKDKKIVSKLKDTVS
Sequence of HOXD13 (Homo sapiens, UniProt P35453 263-343) (P35453 263-343): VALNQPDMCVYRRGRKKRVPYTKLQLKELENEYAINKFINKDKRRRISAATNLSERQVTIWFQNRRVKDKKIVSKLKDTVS
Sequence of ALX1 (Homo sapiens, UniProt Q15699 118-204) (Q15699 118-204): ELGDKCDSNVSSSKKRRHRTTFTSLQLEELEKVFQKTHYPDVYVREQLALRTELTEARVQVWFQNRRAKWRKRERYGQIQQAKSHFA
Sequence of ALX1 (Homo sapiens, UniProt Q15699 118-204, L144R) (Q15699 118-204 L144R): as the sequence (Q15699 118-204) above, with L27R counted along it
Sequence of HOXA4 (Q00056 201-287 R217L): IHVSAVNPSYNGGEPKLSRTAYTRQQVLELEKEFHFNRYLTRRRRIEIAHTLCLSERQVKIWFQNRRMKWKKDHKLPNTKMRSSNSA
Sequence of HOXD13 (Homo sapiens, UniProt P35453 263-343, T313A) (P35453 263-343 T313A): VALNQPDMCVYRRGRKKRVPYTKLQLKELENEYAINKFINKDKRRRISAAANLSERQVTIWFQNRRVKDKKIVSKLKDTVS
Sequence of VAX1 (Homo sapiens, UniProt Q5SQQ9 86-172, T142I) (Q5SQQ9 86-172 T142I): as the sequence (Q5SQQ9 86-172 K157R) above, with T57I, R72K counted along it
Sequence of ALX1 (Homo sapiens, UniProt Q15699 118-204, L144V) (Q15699 118-204 L144V): as the sequence (Q15699 118-204) above, with L27V counted along it

Turning to GCTAAATA, the binding signal in test [1] was 10.1 upbm affinity estimate (log intensity, higher = more binding, comparable within an allelic series); in test [2] it was 10.6 upbm affinity estimate (log intensity, higher = more binding, comparable within an allelic series); in test [3] it was 10 upbm affinity estimate (log intensity, higher = more binding, comparable within an allelic series).
As for CAGGGGGG, the binding signal was 8.13 upbm affinity estimate (log intensity, higher = more binding, comparable within an allelic series) in test [1]; 8.11 upbm affinity estimate (log intensity, higher = more binding, comparable within an allelic series) in [2]; 8.09 upbm affinity estimate (log intensity, higher = more binding, comparable within an allelic series) in test [3]; 7.62 upbm affinity estimate (log intensity, higher = more binding, comparable within an allelic series) in test [4]; 7.33 upbm affinity estimate (log intensity, higher = more binding, comparable within an allelic series) in [5]; 7.58 upbm affinity estimate (log intensity, higher = more binding, comparable within an allelic series) in test [6]. For the same sequence, the binding signal in [7] was 7.5 upbm affinity estimate (log intensity, higher = more binding, comparable within an allelic series); in [8], 7.6 upbm affinity estimate (log intensity, higher = more binding, comparable within an allelic series).
As for CGAGCCGC, the binding signal in [1] is 8.16 upbm affinity estimate (log intensity, higher = more binding, comparable within an allelic series); in test [2], 8.17 upbm affinity estimate (log intensity, higher = more binding, comparable within an allelic series); in test [3], 8.15 upbm affinity estimate (log intensity, higher = more binding, comparable within an allelic series); in test [4] it was 7.74 upbm affinity estimate (log intensity, higher = more binding, comparable within an allelic series); in test [9] it was 9.49 upbm affinity estimate (log intensity, higher = more binding, comparable within an allelic series); in test [5], 7.82 upbm affinity estimate (log intensity, higher = more binding, comparable within an allelic series). Besides, the binding signal is 7.81 upbm affinity estimate (log intensity, higher = more binding, comparable within an allelic series) in test [6]; 9.16 upbm affinity estimate (log intensity, higher = more binding, comparable within an allelic series) in test [10]; 7.75 upbm affinity estimate (log intensity, higher = more binding, comparable within an allelic series) in test [7]; 7.79 upbm affinity estimate (log intensity, higher = more binding, comparable within an allelic series) in test [8].
As to AGTCTGCC, the binding signal in [1] was 8.03 upbm affinity estimate (log intensity, higher = more binding, comparable within an allelic series); in [2], 8.12 upbm affinity estimate (log intensity, higher = more binding, comparable within an allelic series); in test [3] it was 8.07 upbm affinity estimate (log intensity, higher = more binding, comparable within an allelic series); in [11] it was 6.46 upbm affinity estimate (log intensity, higher = more binding, comparable within an allelic series); in [12] it was 6.59 upbm affinity estimate (log intensity, higher = more binding, comparable within an allelic series); in test [13], 6.61 upbm affinity estimate (log intensity, higher = more binding, comparable within an allelic series).
Take CGAGACCG: the binding signal in test [1] was 8.25 upbm affinity estimate (log intensity, higher = more binding, comparable within an allelic series); in [2], 8.39 upbm affinity estimate (log intensity, higher = more binding, comparable within an allelic series); in test [3] it was 8.28 upbm affinity estimate (log intensity, higher = more binding, comparable within an allelic series).
Consider CCGGGACC, for which the binding signal is 8.02 upbm affinity estimate (log intensity, higher = more binding, comparable within an allelic series) in test [1]; 8.2 upbm affinity estimate (log intensity, higher = more binding, comparable within an allelic series) in [2]; 7.98 upbm affinity estimate (log intensity, higher = more binding, comparable within an allelic series) in test [3]; 9.46 upbm affinity estimate (log intensity, higher = more binding, comparable within an allelic series) in test [14]; 9.14 upbm affinity estimate (log intensity, higher = more binding, comparable within an allelic series) in test [9]; 9.43 upbm affinity estimate (log intensity, higher = more binding, comparable within an allelic series) in test [15]. The binding signal in test [16] is 9.37 upbm affinity estimate (log intensity, higher = more binding, comparable within an allelic series); in test [10], 9.26 upbm affinity estimate (log intensity, higher = more binding, comparable within an allelic series).
CCACGCGC: the binding signal in test [1] is 8.13 upbm affinity estimate (log intensity, higher = more binding, comparable within an allelic series); in [2], 8.26 upbm affinity estimate (log intensity, higher = more binding, comparable within an allelic series); in [3], 8.14 upbm affinity estimate (log intensity, higher = more binding, comparable within an allelic series); in test [17], 9.05 upbm affinity estimate (log intensity, higher = more binding, comparable within an allelic series); in test [18], 8.96 upbm affinity estimate (log intensity, higher = more binding, comparable within an allelic series).
As for CCGCTGGC, the binding signal is 7.68 upbm affinity estimate (log intensity, higher = more binding, comparable within an allelic series) in test [1]; 7.51 upbm affinity estimate (log intensity, higher = more binding, comparable within an allelic series) in test [2]; 7.74 upbm affinity estimate (log intensity, higher = more binding, comparable within an allelic series) in [3]; 8.89 upbm affinity estimate (log intensity, higher = more binding, comparable within an allelic series) in [17]; 6.67 upbm affinity estimate (log intensity, higher = more binding, comparable within an allelic series) in test [19]; 7.05 upbm affinity estimate (log intensity, higher = more binding, comparable within an allelic series) in [20]. For the same sequence, the binding signal in test [21] was 6.73 upbm affinity estimate (log intensity, higher = more binding, comparable within an allelic series); in test [18] it was 8.76 upbm affinity estimate (log intensity, higher = more binding, comparable within an allelic series).
In the case of CCCGTCCG, the binding signal in test [1] was 7.93 upbm affinity estimate (log intensity, higher = more binding, comparable within an allelic series); in [2], 7.94 upbm affinity estimate (log intensity, higher = more binding, comparable within an allelic series); in test [3] it was 7.87 upbm affinity estimate (log intensity, higher = more binding, comparable within an allelic series); in [4], 7.62 upbm affinity estimate (log intensity, higher = more binding, comparable within an allelic series); in [5] it was 7.58 upbm affinity estimate (log intensity, higher = more binding, comparable within an allelic series); in [6], 7.67 upbm affinity estimate (log intensity, higher = more binding, comparable within an allelic series). The binding signal in [7] was 7.65 upbm affinity estimate (log intensity, higher = more binding, comparable within an allelic series); in test [8] it was 7.6 upbm affinity estimate (log intensity, higher = more binding, comparable within an allelic series).
Take GGCGGCCC: the binding signal is 8.11 upbm affinity estimate (log intensity, higher = more binding, comparable within an allelic series) in test [1]; 8.22 upbm affinity estimate (log intensity, higher = more binding, comparable within an allelic series) in test [2]; 8.03 upbm affinity estimate (log intensity, higher = more binding, comparable within an allelic series) in [3]; 7.21 upbm affinity estimate (log intensity, higher = more binding, comparable within an allelic series) in [22]; 9.97 upbm affinity estimate (log intensity, higher = more binding, comparable within an allelic series) in test [23]; 10.3 upbm affinity estimate (log intensity, higher = more binding, comparable within an allelic series) in test [24]. Besides, in test [25], the binding signal was 7.16 upbm affinity estimate (log intensity, higher = more binding, comparable within an allelic series).
For the sequence CACTAATG, the binding signal was 11.7 upbm affinity estimate (log intensity, higher = more binding, comparable within an allelic series) in test [1]; 12.3 upbm affinity estimate (log intensity, higher = more binding, comparable within an allelic series) in test [2]; 11.6 upbm affinity estimate (log intensity, higher = more binding, comparable within an allelic series) in test [3]; 12.1 upbm affinity estimate (log intensity, higher = more binding, comparable within an allelic series) in [22]; 13.2 upbm affinity estimate (log intensity, higher = more binding, comparable within an allelic series) in test [23]; 10.9 upbm affinity estimate (log intensity, higher = more binding, comparable within an allelic series) in test [24]. Further, the binding signal in test [25] was 12.1 upbm affinity estimate (log intensity, higher = more binding, comparable within an allelic series).
As for ACATATTA, the binding signal in [1] is 10.6 upbm affinity estimate (log intensity, higher = more binding, comparable within an allelic series); in [2], 11.3 upbm affinity estimate (log intensity, higher = more binding, comparable within an allelic series); in test [3] it was 10.4 upbm affinity estimate (log intensity, higher = more binding, comparable within an allelic series); in [4], 8.55 upbm affinity estimate (log intensity, higher = more binding, comparable within an allelic series); in test [26] it was 10.8 upbm affinity estimate (log intensity, higher = more binding, comparable within an allelic series); in test [27], 11 upbm affinity estimate (log intensity, higher = more binding, comparable within an allelic series).
Take GCTTATTA: the binding signal in test [1] is 10.2 upbm affinity estimate (log intensity, higher = more binding, comparable within an allelic series); in test [2], 10.8 upbm affinity estimate (log intensity, higher = more binding, comparable within an allelic series); in test [3], 10.3 upbm affinity estimate (log intensity, higher = more binding, comparable within an allelic series); in test [22] it was 10.9 upbm affinity estimate (log intensity, higher = more binding, comparable within an allelic series); in [23], 12.2 upbm affinity estimate (log intensity, higher = more binding, comparable within an allelic series); in test [24], 10.7 upbm affinity estimate (log intensity, higher = more binding, comparable within an allelic series). Further, the binding signal in test [25] is 10.7 upbm affinity estimate (log intensity, higher = more binding, comparable within an allelic series).
Consider CCATTAGC, for which the binding signal is 12.2 upbm affinity estimate (log intensity, higher = more binding, comparable within an allelic series) in test [1]; 12.9 upbm affinity estimate (log intensity, higher = more binding, comparable within an allelic series) in test [2]; 11.9 upbm affinity estimate (log intensity, higher = more binding, comparable within an allelic series) in [3]; 12.3 upbm affinity estimate (log intensity, higher = more binding, comparable within an allelic series) in test [22]; 11.4 upbm affinity estimate (log intensity, higher = more binding, comparable within an allelic series) in [28]; 13.1 upbm affinity estimate (log intensity, higher = more binding, comparable within an allelic series) in test [23]. Moreover, the binding signal was 10.6 upbm affinity estimate (log intensity, higher = more binding, comparable within an allelic series) in test [24]; 12 upbm affinity estimate (log intensity, higher = more binding, comparable within an allelic series) in [25]; 12.4 upbm affinity estimate (log intensity, higher = more binding, comparable within an allelic series) in test [21].

(Values after article PMC11006913.)
